Assay results from PubChem BioAssay (EPA / NIEHS).
Several values for one entry are separate records, joined by “and”; a condition that tells them apart may be missing. Equal values may be shown once. A structure can be active in one record and inactive in another. Activity calls are given as the source filed them. Rule for the calls: active = hit-call score of the fitted dose curve at least 0.9, where 1 is the maximum; inactive = score below 0.9.

Key:
[1] = read-out: Urokinase-type plasminogen activator receptor (uPAR), PLAUR (gene 5329); experiment: BSK_4H_uPAR: BioMAP Diversity Plus: 4H Assay for Urokinase-type plasminogen activator receptor (uPAR) Biomarker Activity (AID 2283030); conditions: primary human endothelial cells (HUVEC); actives raise or lower the signal
Summary of the method: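 HUVEC, 24 h post-dose; uPAR by ELISA; bidirectional fit vs DMSO baseline.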

[2] = read-out: Human Leukocyte Antigen - DR isotype (HLADR), HLA-DRA (gene 3122); experiment: BSK_BE3C_HLADR: BioMAP Diversity Plus: BE3C Assay for Human Leukocyte Antigen - DR isotype (HLADR) Biomarker Activity (AID 2283032); conditions: primary human bronchial epithelial cells; actives raise or lower the signal
Summary of the method: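 Human primary bronchial epithelial cells in the BE3C system were exposed to chemicals for 24 h, after which HLA-DR levels were quantified by ELISA. Activity was fitted bidirectionally, gain or loss of signal, against DMSO as negative control and baseline.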

[3] = read-out: Interferon-gamma inducible Protein 10 (IP10), CXCL10 (gene 3627); experiment: BSK_BE3C_IP10: BioMAP Diversity Plus: BE3C Assay for Interferon-gamma inducible Protein 10 (IP10) Biomarker Activity (AID 2283034); conditions: primary human bronchial epithelial cells; actives raise or lower the signal
Summary of the method: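 Human primary bronchial epithelial cells were exposed to chemicals for 24 hours, after which IP-10 levels were measured by ELISA. Data were fitted bidirectionally against DMSO, which served as the negative control and activity baseline.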

[4] = read-out: urokinase plasminogen activator (uPA), PLAU (gene 5328); experiment: BSK_BE3C_uPA: BioMAP Diversity Plus: BE3C Assay for urokinase plasminogen activator (uPA) Biomarker Activity (AID 2283038); conditions: primary human bronchial epithelial cells; actives raise or lower the signal
Summary of the method: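 ELISA read-out of uPA in human lung primary bronchial epithelial cultures, 24 h post-dosing. Gain or loss of signal fitted bidirectionally relative to DMSO baseline; cytotoxicity checked in parallel cultures via SRB total protein stain.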

[5] = read-out: Interleukin-6 (IL6), IL6 (gene 3569); experiment: BSK_CASM3C_IL6: BioMAP Diversity Plus: CASM3C Assay for Interleukin-6 (IL6) Biomarker Activity for (AID 2283040); conditions: primary human coronary artery smooth muscle cells; actives raise or lower the signal
[6] = read-out: Monokine induced gamma interferon (MIG), CXCL9 (gene 4283); experiment: BSK_CASM3C_MIG: BioMAP Diversity Plus: CASM3C Assay for Monokine induced gamma interferon (MIG) Biomarker Activity (AID 2283048); conditions: primary human coronary artery smooth muscle cells; actives raise or lower the signal;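 note: MIG protein level measured by ELISA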
[7] = read-out: serum amyloid A (SAA), SAA1 (gene 6288); experiment: BSK_CASM3C_SAA: BioMAP Diversity Plus: CASM3C Assay for serum amyloid A (SAA) Biomarker Activity (AID 2283049); conditions: primary human coronary artery smooth muscle cells; actives raise or lower the signal;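 note: SAA protein level quantified by ELISA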
[8] = read-out: Urokinase-type plasminogen activator receptor (uPAR), PLAUR (gene 5329); experiment: BSK_CASM3C_uPAR: BioMAP Diversity Plus: CASM3C Assay for Urokinase-type plasminogen activator receptor (uPAR) Biomarker Activity (AID 2283054); conditions: primary human coronary artery smooth muscle cells; actives raise or lower the signal;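 note: cell-surface uPAR protein level quantified by ELISA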
[9] = read-out: Epidermal growth factor receptor (EGFR), EGFR (gene 1956); experiment: BSK_hDFCGF_EGFR: BioMAP Diversity Plus: hDFCGF Assay for Epidermal growth factor receptor (EGFR) Biomarker Activity (AID 2283057); conditions: primary human foreskin fibroblasts; actives raise or lower the signal
Summary of the method: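 Primary human foreskin fibroblasts were exposed to compound for 24 h, after which cell-surface EGFR was quantified by ELISA. Activity was fitted bidirectionally against the DMSO negative control as baseline.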

[10] = read-out: Vascular cell adhesion molecule 1 (VCAM1), VCAM1 (gene 7412); experiment: BSK_hDFCGF_VCAM1: BioMAP Diversity Plus: hDFCGF Assay for Vascular cell adhesion molecule 1 (VCAM1) Biomarker Activity (AID 2283065); conditions: primary human foreskin fibroblasts; actives raise or lower the signal;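 for AC50: VCAM-1 protein level quantified by ELISA after 24 h chemical exposure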
Summary of the method: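 ELISA read-out of VCAM-1 on human skin fibroblasts, 24 h post-dose; gain or loss of signal fitted bidirectionally against DMSO baseline.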

[11] = read-out: Intercellular Adhesion Molecule 1 (ICAM1), ICAM1 (gene 3383); experiment: BSK_KF3CT_ICAM1: BioMAP Diversity Plus: KF3CT Assay for Intercellular Adhesion Molecule 1 (ICAM1) Biomarker Activity (AID 2283067); conditions: primary human keratinocytes with fibroblasts; actives raise or lower the signal
Summary of the method: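 ELISA readout of ICAM-1; KF3CT human skin co-culture (keratinocytes + foreskin fibroblasts), 24 h post-dose; gain/loss fit vs DMSO baseline.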

[12] = read-out: Interleukin-8 (IL8), CXCL8 (gene 3576); experiment: BSK_LPS_IL8: BioMAP Diversity Plus: LPS Assay for Interleukin-8 (IL8) Biomarker Activity (AID 2283078); conditions: primary human HUVEC with PBMC; actives raise or lower the signal
Summary of the method: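 HUVEC + PBMC co-culture, LPS-activated; test chemicals dosed, IL-8 read by ELISA at 24 h. Bidirectional curve fit vs DMSO baseline (gain or loss of signal).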

[13] = read-out: Interleukin-1 alpha (IL1a), IL1A (gene 3552); experiment: BSK_LPS_IL1a: BioMAP Diversity Plus: LPS Assay for Interleukin-1 alpha (IL1a) Biomarker Activity (AID 2283080); conditions: primary human HUVEC with PBMC; actives raise or lower the signal
Summary of the method: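 HUVEC/PBMC co-culture, LPS system; 24 h after dosing; IL-1a by ELISA; gain or loss of signal fitted bidirectionally vs DMSO baseline.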

[14] = BSK_LPS_PGE2: BioMAP Diversity Plus: LPS Assay for Prostaglandin E2 (PGE2) Biomarker Activity (AID 2283082); conditions: primary human HUVEC with PBMC; actives raise or lower the signal;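 for AC50: secreted prostaglandin E2 measured by ELISA in LPS-stimulated co-culture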
Summary of the method: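 HUVEC plus PBMC co-culture stimulated with LPS; secreted PGE2 quantified by ELISA 24 h after chemical dosing. Activity fitted bidirectionally against DMSO as negative control and baseline; parallel SRB total-protein staining served as cytotoxicity check.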

[15] = read-out: Macrophage colony-stimulating factor (MCSF), CSF1 (gene 1435); experiment: BSK_LPS_MCSF: BioMAP Diversity Plus: LPS Assay for Macrophage colony-stimulating factor (MCSF) Biomarker Activity (AID 2283083); conditions: primary human HUVEC with PBMC; actives raise or lower the signal
Summary of the method: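 HUVEC + PBMC co-culture (human primary), 24 h post-dose; M-CSF by ELISA; gain/loss of signal fitted bidirectionally vs DMSO baseline.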

[16] = read-out: Tissue Factor, F3 (gene 2152); experiment: BSK_LPS_TissueFactor: BioMAP Diversity Plus: LPS Assay for Tissue Factor Biomarker Activity (AID 2283084); conditions: primary human HUVEC with PBMC; actives raise or lower the signal
Summary of the method: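 HUVEC/PBMC co-culture, LPS-activated; CD142 ELISA read 24 h post-dose; bidirectional curve fit vs DMSO negative control.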

CD69, CD69 (gene 969) = experiment: BSK_SAg_CD69: BioMAP Diversity Plus: SAg Assay for CD69 Biomarker Activity (AID 2283089); conditions: primary human HUVEC with PBMC; actives raise or lower the signal;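 for AC50: cell surface CD69 protein quantified by ELISA with fluorescence detection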
Summary of the method: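 Values derive from bidirectional fitting relative to DMSO vehicle. Cells: umbilical vein endothelium plus peripheral blood mononuclear cells, treated 24 h before fluorescent ELISA for CD69.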

[17] = ATG_M_19_CIS: Attagene CIS-FACTORIAL HepG2 Assay for M19 Transcription Factor (Internal Marker) (AID 2282939); conditions: HepG2 Attagene CIS-FACTORIAL M19 internal marker reporter; actives raise or lower the signal
Summary of the method: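 HepG2 cells transiently transfected with cis-regulated multiple reporter transcription units were dosed for 24 h; reporter mRNA was quantified by RT-PCR, 6-FAM primer-extension labelling, HpaI digestion and capillary electrophoresis, with bidirectional fitting against DMSO baseline.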

[18] = target: Bile acid receptor (Homo sapiens) (UniProt Q96RI1); experiment: ATG_IR1_CIS: Attagene CIS-FACTORIAL HepG2 Assay for human Nuclear Receptor Subfamily 1 Group H Member 4 (NR1H4), IR1 submotif (AID 2282946); conditions: IR1 reporter transcription, actives raise or lower the signal
Summary of the method: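 HepG2 cells transiently transfected with multiple cis-promoter-driven reporter units to measure endogenous transcription factor activity; 24 h exposure. Reporter mRNA read by RT-PCR, FAM labelling, HpaI digestion and capillary electrophoresis. Bidirectional fit versus DMSO.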

[19] = target: Hepatocyte nuclear factor 6 (Homo sapiens) (UniProt Q9UBC0); experiment: ATG_HNF6_CIS: Attagene CIS-FACTORIAL HepG2 Assay for human Hepatocyte Nuclear Factor 6 (HNF6) (AID 2282952); conditions: HepG2 Attagene cis-factorial HNF6 reporter transcription; actives raise or lower the signal
Summary of the method: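 Transiently transfected HepG2 cells expressing cis-regulated reporter transcription units were exposed to chemical for 24 h in a 24-well format. Reporter transcript abundance was determined by fluorescence capillary electrophoresis.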

Measured: AC50

Sequence of Hepatocyte nuclear factor 6 (Homo sapiens) (Q9UBC0 whole entry, looked up): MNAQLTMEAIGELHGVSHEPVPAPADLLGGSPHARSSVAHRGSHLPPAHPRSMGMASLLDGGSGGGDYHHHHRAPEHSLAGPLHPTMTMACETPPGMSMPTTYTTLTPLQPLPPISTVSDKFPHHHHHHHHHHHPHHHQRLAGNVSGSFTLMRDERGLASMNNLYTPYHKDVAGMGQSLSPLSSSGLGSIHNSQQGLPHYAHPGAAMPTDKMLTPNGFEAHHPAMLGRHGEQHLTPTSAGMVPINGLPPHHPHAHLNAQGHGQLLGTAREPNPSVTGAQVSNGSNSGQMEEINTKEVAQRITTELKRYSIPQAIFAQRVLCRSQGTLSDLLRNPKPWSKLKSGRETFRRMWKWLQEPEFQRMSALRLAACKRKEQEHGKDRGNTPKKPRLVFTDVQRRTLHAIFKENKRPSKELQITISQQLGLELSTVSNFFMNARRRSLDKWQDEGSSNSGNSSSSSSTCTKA
Sequence of Bile acid receptor (Homo sapiens) (Q96RI1 whole entry, looked up): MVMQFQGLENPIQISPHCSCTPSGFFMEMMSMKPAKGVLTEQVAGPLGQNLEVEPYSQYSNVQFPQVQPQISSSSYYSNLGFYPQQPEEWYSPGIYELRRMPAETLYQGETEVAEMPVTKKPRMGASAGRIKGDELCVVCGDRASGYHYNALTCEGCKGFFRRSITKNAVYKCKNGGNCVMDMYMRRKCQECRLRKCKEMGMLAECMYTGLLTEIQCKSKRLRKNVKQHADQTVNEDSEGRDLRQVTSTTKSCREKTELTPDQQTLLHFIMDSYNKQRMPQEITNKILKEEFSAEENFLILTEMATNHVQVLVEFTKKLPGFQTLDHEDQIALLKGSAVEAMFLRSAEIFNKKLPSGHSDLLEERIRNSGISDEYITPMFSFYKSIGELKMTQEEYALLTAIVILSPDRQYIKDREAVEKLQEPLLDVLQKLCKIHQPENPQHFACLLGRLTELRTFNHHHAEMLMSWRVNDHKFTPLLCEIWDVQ

C1CN(CCOCCN2CCOCC2)CCO1
inactive: [1] | [2] | [3] | [4] | [5] | [6] | [7] | [8] | [9] | [10] | [11] | [12] | [13] | [14] | [15] | [16] | CD69, CD69 (gene 969)
active: [6] 1.82 µM | [12] 4.01 µM

Oc1ccc(Cl)cc1C1CCCC1
active: [18] 57.8 µM | [19] 55.6 µM
inactive: [17]

CC(C)C1OCCN1CCOC(=O)NCCCCCCNC(=O)OCCN1CCOC1C(C)C (stereo not drawn)
not listed: [17] | [18] | [19]
inactive: all other assays above

O=C(CC(C(=O)OC1CCCCC1)S(=O)(=O)O)OC1CCCCC1 (stereo not drawn)
inactive: [17] | [18]

CC(C)CC(=O)CC(C)CC(C)C (stereo not drawn)
active: [1] 30.9 µM | [2] 36 µM | [3] 36.9 µM | [5] 20 µM | [6] 32.1 µM | [8] 30.4 µM | [11] 31.8 µM | [13] 35 µM
not listed: [17]
inactive: all other assays above

O=C(Oc1ccccc1)c1ccccc1
inactive: [17] | [18] | [19]

c1ccc(CNc2ncnc3nc[nH]c23)cc1
inactive: [18] | [19]

CCCCCCCCCCCCCCCCCC[N+](C)(C)C
inactive: [1] | [7] | [14]
active: [18] 45.2 µM | [19] 42.2 µM | [2] 2.52 µM | [3] 2.69 µM | [4] 7.3 µM | [5] 8.51 µM | [6] 9.22 µM | [8] 6.31 µM | [9] 2.81 µM | [10] 2.33 µM | [11] 3.6 µM | [12] 7.3 µM | [13] 1.22 µM | [15] 5 µM | [16] 8.03 µM | CD69, CD69 (gene 969) 7.15 µM

COc1cc(CNC(=O)CCCC/C=C/C(C)C)ccc1O
inactive: [1] | [2] | [3] | [4] | [5] | [6] | [7] | [8] | [9] | [10] | [11] | [12] | [13] | [15] | [16] | CD69, CD69 (gene 969)
active: [10] 0.384 µM | [14] 4.62 µM and 2.9 µM | CD69, CD69 (gene 969) 27.1 µM

COc1ccc2ccccc2c1
inactive: [17]

NC(N)=Nc1nc(CSCCC(N)=NS(N)(=O)=O)cs1
active: [17] 153 µM
inactive: [18] | [19]

CCO[Si](CCCN)(OCC)OCC
inactive: [17] | [18] | [19]

CCC[Si](OC(C)=O)(OC(C)=O)OC(C)=O
inactive: [1] | [2] | [3] | [4] | [5] | [6] | [7] | [8] | [9] | [10] | [11] | [12] | [13] | [14] | [15] | [16] | CD69, CD69 (gene 969)
active: [8] 3.83 µM
